MPTP inh: blocks calcium-induced mitochondrial swelling. inhibition, % at 10 µM. isolated mouse mitochondria, Ca2+ swelling absorbance, 30 min. AID 602449. actives 1.4% (n = 360,000);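 active = inhibition of 50% or more, scaled per plate between neutral and stimulator controls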
Mdm2-MdmX inh: human Mdm2/MdmX binding inhibition. SaOS-2 split-luciferase Mdm2/MdmX complementation, luminescence. AID 485346. actives 3% (n = 330,000). inhibition, % at 8 µM. O15151+Q00987;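 active = inhibition of at least 50% at 8 µM in the primary screen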
Target sequence (O15151 whole entry, looked up): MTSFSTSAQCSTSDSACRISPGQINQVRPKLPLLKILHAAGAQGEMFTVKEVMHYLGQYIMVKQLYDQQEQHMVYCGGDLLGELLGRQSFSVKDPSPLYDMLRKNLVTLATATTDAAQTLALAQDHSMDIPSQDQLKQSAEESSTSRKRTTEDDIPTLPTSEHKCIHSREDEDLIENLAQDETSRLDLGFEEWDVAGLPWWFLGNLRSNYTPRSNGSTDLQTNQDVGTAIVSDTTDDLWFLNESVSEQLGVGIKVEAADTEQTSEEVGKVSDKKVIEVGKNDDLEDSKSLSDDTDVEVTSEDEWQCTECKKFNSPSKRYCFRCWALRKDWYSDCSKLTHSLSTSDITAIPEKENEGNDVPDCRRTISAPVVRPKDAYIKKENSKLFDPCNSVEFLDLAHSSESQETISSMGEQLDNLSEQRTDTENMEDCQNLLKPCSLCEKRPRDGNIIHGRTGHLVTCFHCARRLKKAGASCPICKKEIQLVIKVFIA
Target sequence (Q00987 whole entry, looked up): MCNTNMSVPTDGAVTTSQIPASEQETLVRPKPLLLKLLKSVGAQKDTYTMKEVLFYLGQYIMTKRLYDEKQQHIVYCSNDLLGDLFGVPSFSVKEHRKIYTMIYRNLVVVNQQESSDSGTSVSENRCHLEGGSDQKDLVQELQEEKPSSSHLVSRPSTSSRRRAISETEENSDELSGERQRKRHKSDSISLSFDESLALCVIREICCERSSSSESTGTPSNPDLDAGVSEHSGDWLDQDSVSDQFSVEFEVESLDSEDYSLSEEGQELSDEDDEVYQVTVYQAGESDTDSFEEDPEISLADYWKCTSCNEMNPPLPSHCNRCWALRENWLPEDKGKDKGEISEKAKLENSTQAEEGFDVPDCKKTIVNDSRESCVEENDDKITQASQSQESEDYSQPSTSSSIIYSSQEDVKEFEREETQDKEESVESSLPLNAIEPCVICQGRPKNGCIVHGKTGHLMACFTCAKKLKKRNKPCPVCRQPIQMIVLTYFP
SKKanGAS inh: blocks kanamycin growth of S. pyogenes SKKanGAS strain; BacTiter-Glo, 6 h; inhibition, % at 7.5 µM; actives 1.3% (n = 300,000); AID 1662;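 active = mean replicate score, as percent of positive control median, at least 50; inconclusive = mean below 50 but one replicate at or above 50; inactive = mean and every replicate below 50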;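 note: strain carries kanamycin resistance gene driven by streptokinase promoter and grows in 40 µg/ml kanamycin; loss of luminescence reflects streptokinase promoter inhibition or plain growth inhibition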
Calb FLC: affects C. albicans growth with fluconazole. C. albicans CaCi-2 (fluconazole-resistant clinical isolate) + fluconazole, Alamar Blue growth, 48 h. growth inhibition, % (test concentration not listed). actives 0.57% (n = 300,000). AID 1979;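 active = growth inhibition above about 58% in most replicates, limit read from the data, passing the limit was not always enough; inconclusive = exactly half the replicates above a set limit; inactive = most replicates below a set limit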;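 note: all wells also contain fluconazole at 8 µg/ml as a sub-toxic cotreatment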
Beta cell apopt: beta cell apoptosis inhibition | protection from apoptosis, % (concentration not given with the values) | actives 0.8% (n = 300,000) | INS-1E cytokine-induced death, ATP luminescence, 48 h; percent of positive-control rescue, neutral wells zero | AID 435005;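 active = Every replicate reaches about 75%, or at least half do and their mean reaches it too, limit read from the data; inconclusive = At least half of replicates reach the limit but their mean does not; inactive = Under half of replicates reach the limit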;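 note: higher means more ATP so stronger rescue from cytokine killing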
CSC inhib: blocks cancer stem cells; inhibition, % at 7.5 µM; cancer stem cell-like cells viability, luminescence; actives 1.1% (n = 300,000); AID 2717; in the data active = inhibition above about 75%; inconclusive = no clear call, values can overlap the other calls; tested in HMLE shEcad cells
Hits are given with their value; 0 = inactive; ? = inconclusive; - = no result given. Only some compounds are listed: those with a hit (about 5.4% of all), similar ones and a draw of the others.

SMILES	MPTP inh	Mdm2-MdmX inh	SKKanGAS inh	Calb FLC	Beta cell apopt	CSC inhib
NS(=O)(=O)c1ccc(CCNC(=O)c2ccc(Cn3c(=O)[nH]c4ccccc4c3=O)cc2)cc1	0	0	0	0	0	0
COc1ccccc1NS(=O)(=O)c1cccc(C(=O)N/N=C(\C)c2ccncc2)c1	0	0	-	-	-	-
CC(=O)Nc1nc2ccccc2n1CCOc1ccccc1	0	0	63	0	0	0
COc1ccc(NC(=O)CNC(=O)c2nn(-c3ccc(OC)cc3OC)c(=O)c3ccccc23)c(OC)c1	0	0	0	93	0	0
Cc1cccc(NC(=O)c2nc[nH]c2C(=O)N[C@@H](Cc2ccccc2)C(=O)OCc2ccccc2)c1	0	0	64	0	0	0
CCOC(=O)c1cnc(-n2nc(C)cc2C)nc1NNc1nc(C)cc(C)n1	0	0	80	0	0	0
CCSc1nnc(NC(=O)c2ccc3ccccc3n2)s1	0	0	82	0	0	0
Cc1nc(SCc2ccc(Cl)c(Cl)c2)ncc1C(=O)O	0	0	0	89.7	0	0
Cc1ccc2cc(C3C(C#N)=C(N)Oc4c3ccc3cccnc43)c(=O)[nH]c2c1 (configuration not stated)	0	0	0	87	88	0
CCOc1ccc2c(c1)-c1c(ssc1=S)C(C)(C)N2C(=O)c1ccco1	0	0	0	0	0	85
COc1ccccc1N1CCN(C(=O)CCc2nnc3ccc(N4CCOCC4)nn23)CC1	0	0	0	0	0	0
COCCn1cnnc1SCC(=O)Nc1cc(OC)c([N+](=O)[O-])cc1C	0	0	0	114	0	-
O=C(NC1CCCc2ccccc21)c1ccc(S(=O)(=O)N2CCOCC2)cc1 (configuration not stated)	0	0	0	0	0	0
CC1(C)OC(C(O)(c2ccccc2)c2ccccc2)[C@@H](C(O)(c2ccccc2)c2ccccc2)O1 (some centres not stated)	0	-	51	0	0	108
CCSc1nnc(NC(=O)c2nc(-c3ccccc3)n(-c3ccccc3)n2)s1	0	0	63	0	0	-
COc1ccc2cc(/C=N/O)c(Cl)nc2c1	0	0	0	0	-	-
O=C(Nc1nnc(-c2ccccc2)o1)c1cc(Cl)sc1Cl	0	0	89.5	0	0	0
CCC(=O)N1CCc2cc(S(=O)(=O)NCCC(=O)N3CC=C(c4ccccc4)CC3)ccc21	0	0	-	-	0	-
COc1ccc(Oc2cn[nH]c2-c2ccc(OCC(=O)NN)cc2O)cc1	0	0	88	0	-	-
C/C(=N\NC(=O)C(O)(c1ccccc1)c1ccccc1)c1ccc(NC(=O)CCCC(=O)O)cc1	0	0	0	0	0	0
CCCCCN=Cc1c(C)[nH]n(-c2nc3ccccc3s2)c1=O	0	0	0	0	90	0
c1ccc(CNc2nc(NCCOc3ccccc3)c3sccc3n2)cc1	0	-	-	-	-	-
Oc1ccc(N=Nc2ccc3ccccc3c2)cc1	0	0	0	0	0	110.5
CC(C)OC(=O)c1c(NS(=O)(=O)c2ccccc2)sc2c1CCCC2	0	0	97	-	0	0
COc1ccc(-c2ncn(CCC#N)c2[N+](=O)[O-])cc1	0	0	97	0	0	0
SMILES	MPTP inh	Mdm2-MdmX inh	SKKanGAS inh	Calb FLC	Beta cell apopt	CSC inhib
CS(=O)(=O)N1CCCCC1c1cc(C(=O)Nc2ccccc2)no1 (configuration not stated)	0	-	-	-	-	-
CCOC(=O)c1cnc(-n2nc(C)cc2C)nc1Nc1ccc(C)cc1	0	-	95	0	-	-
CC(C)C(NC(=O)c1ccc(F)cc1)C(=O)Nc1cccnc1 (configuration not stated)	0	0	0	0	0	0
O=C(N/N=C/c1ccc(Cl)cc1Cl)c1n[nH]c2c1CCCC2	0	0	0	0	0	0
Cc1nc(Nc2ccc(Cl)cc2Cl)sc1C(=O)Nc1ccccc1	0	0	0	0	0	83
COc1ccc(OC)c(Nc2nc3ccc(C)cc3n3cnnc23)c1	0	0	0	0	0	0
Cc1cccc(CN2C(=O)c3ccccc3Sc3ccc(C(=O)NCCCN4CCOCC4)cc32)c1	0	0	0	0	0	0
CC1C(=O)C(C)C(c2cccc(Br)c2)NC1c1cccc(Br)c1 (configuration not stated)	0	0	60	0	0	0
O=[N+]([O-])c1cccc(-c2cc3cccc[n+]3cc2-c2cccc([N+](=O)[O-])c2)c1	0	0	0	0	0	0
CC1=C(C)CC(C(=O)c2ccc(C)cc2)C(C(=O)O)C1 (configuration not stated)	0	0	0	0	0	0
O=C(CSc1ccc2ccccc2c1Br)Nc1cccc(S(=O)(=O)NC2=NCCCCC2)c1	0	0	0	0	0	91
CN1CCN(c2ccc(C(=O)c3ccccc3)cc2[N+](=O)[O-])CC1	0	0	0	0	0	83.2
Cc1c(CCOC(=O)CC23CC4CC(CC(C4)C2)C3)sc[n+]1Cc1ccccc1	0	0	0	100	0	0
CN1/C(=C\C(=O)Nc2ccc(Br)cc2)C(C)(C)c2ccccc21	0	0	71	0	0	76
Cc1cc2cc(C)c(NCCNC(=O)c3ccccc3F)nc2cc1C	0	0	0	0	0	0
Cc1csc(NC(=O)c2cc(C)oc2C)n1	0	0	0	0	0	0
CCOC(=O)Nc1ccc2nc(Sc3ccc(Cl)cc3)sc2c1	0	0	0	0	0	85
O=C(c1ccc(Cl)cc1)c1c[nH]c(C(=O)NNc2ccccc2)c1	0	0	0	?	0	95.2
Oc1ccc2ccccc2c1CNc1ccccn1	0	0	0	0	0	0
COc1c(C)cccc1C(=O)Nc1ccc(N2CCN(C(=O)c3ccccc3C)CC2)cc1	0	0	0	-	0	0
O=C(Nc1ccc(N2CCOCC2)cc1)C1CC(=O)N(c2ccc(F)cc2)C1 (configuration not stated)	0	0	0	0	0	0
C[C@@H](NC(=O)c1ncn2c1C(=O)NC[C@@H]2C)c1ccccc1	0	-	-	-	-	-
O=c1c(Cl)c2oc3ccccc3nc-2c2ccccc12	0	0	?	0	86	0
CCn1cc(C(=O)O)c(=O)c2cc(F)c(N3CCN(C(=S)Nc4ccc(OC)cc4)CC3)cc21	0	0	67.7	0	0	-
CCOc1cc(/C=C\c2[nH]c(=O)[nH]c(=O)c2[N+](=O)[O-])ccc1OC(C)CC (configuration not stated)	-	0	0	0	0	78
SMILES	MPTP inh	Mdm2-MdmX inh	SKKanGAS inh	Calb FLC	Beta cell apopt	CSC inhib
COc1ccc(C(=O)CC(=O)C(=O)Nc2ccccc2C(F)(F)F)cc1	0	0	85	0	0	0
O=C(CCC(=O)N1CCN(c2ccc(O)cc2)CC1)c1ccc(Br)cc1	-	0	0	?	0	101
CC(C)(CN1CCN(Cc2ccccc2)CC1)NS(=O)(=O)c1ccccc1	0	0	0	0	0	76
Clc1ccc2nnnc(-c3ccccc3)c2c1	0	-	0	0	99.1	98.6
CC(C(=O)Nc1ccon1)N1C(=O)c2ccccc2S1(=O)=O (configuration not stated)	0	0	0	-	0	0
O=C(Nc1nnc(-c2ccco2)o1)c1cccc(Cl)c1	0	0	88	87	0	0

Screening data: PubChem, several laboratories
